Screens (PubChem BioAssay)
FBPA coupling cs: qHTS Assay for Inhibitors of Fructose-1,6-bisphosphate Aldolase from Giardia Lamblia: Coupling assay counterscreen; 0.67% of 290,000 active; activity change, negative = inhibition, % at 58.2 µM, hits read low; coupling enzyme system counterscreen, AmpLite Red fluorescence; in the data active = activity change below about -30%
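Counterscreen of the coupled detection system alone, without aldolase: glyceraldehyde-3-phosphate coupling enzymes plus AmpLite Red readout. Compounds at 57.5 uM final, 10 min RT preincubation, 20 min RT reaction, fluorescence 525/598 nm.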
Tau fibril FP: qHTS for Inhibitors of Tau Fibril Formation, Fluorescence Polarization; 0.39% of 280,000 active; Microtubule-associated protein tau (Homo sapiens), P10636; Potency, µM (titrated, usually from 57.7 µM), for the others: at the highest dose activity, negative = inhibition, most hits filed as inhibitors; K18 P301L tau heparin fibrillization, Alexa594 FP, 6 h; also: potency is read from the fitted curve at half-maximal effect; nearly all actives have a fitted effect of over 55% in size
Target sequence (P10636 561-689 P618L limits assumed): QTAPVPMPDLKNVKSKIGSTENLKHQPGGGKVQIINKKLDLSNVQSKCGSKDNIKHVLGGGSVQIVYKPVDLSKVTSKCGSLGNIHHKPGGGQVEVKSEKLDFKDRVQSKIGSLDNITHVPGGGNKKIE
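Human tau K18 […] P301L fragment, 15 uM unlabeled plus 0.24 uM Alexa 594-labeled tau (final), with compound and 20 uM heparin in 100 mM sodium acetate pH 7; 6 hr at 37 C, then Alexa 594 FP read.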
Tau fluor cs: Counterscreen qHTS for Inhibitors of Tau Fibril Formation, Fluorescence Polarization. tau K18 P301L Alexa594 fluorescence, heparin fibrillization. Potency, µM (series often up to 57.7 µM), without a hit: at the highest dose activity change, negative = decrease. 0.93% of 280,000 active; also: potency is read from the fitted curve at half-maximal effect; nearly all actives have a fitted effect of over 55% in size
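Human tau K18 P301L (15 uM unlabeled, 0.24 uM Alexa 594-labeled) in 100 mM sodium acetate pH 7 with 20 uM heparin, 6 hr at 37 C. ThT 30 uM added, 1 hr ambient; Alexa 594 FP and total fluorescence read at 555/632 nm.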
Sfp PPTase inh: qHTS Assay for Inhibitors of Bacillus subtilis Sfp phosphopantetheinyl transferase (PPTase) | Potency, µM, without a hit: largest response in the series, negative = inhibition, actives largely listed as inhibitors | 3.5% of 310,000 active | AID 1490, 2009 | Biochemical Sfp PPTase activity, qHTS;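 also: the enzyme is Sfp with the accession as filed and its product quenches rhodamine fluorescence; potency is read from the fitted curve at half-maximal effect; 0% = enzyme reaction without inhibitor and -100% = no enzyme wells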
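Fluorescence-quenching assay with 15 nM Sfp, 5 uM rhodamine-CoA and 12.5 uM BHQ-2-labelled ybbR peptide in pH 7.6 Hepes/MgCl2 buffer. Enzyme was pre-incubated with compound for 15 min at room temperature. Rate was taken from the 30-min fluorescence change (525/598 nm).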
Tau ThT inhib: qHTS for Inhibitors of Tau Fibril Formation, Thioflavin T Binding; Microtubule-associated protein tau (Homo sapiens), P10636; recombinant tau K18 P301L (four-repeat tau fragment), heparin-induced fibrillization, ThT fluorescence; Potency, µM (series often up to 57.4 µM), for the others: at the top dose activity, negative = inhibition, actives largely listed as inhibitors; 2.1% of 270,000 active; AID 1460, 2008; also: potency is read from the fitted curve at half-maximal effect; nearly all actives have a fitted effect of over 55% in size
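Recombinant human tau K18 fragment […] carrying P301L, 15 uM unlabeled plus 0.24 uM Alexa 594-labeled, was fibrillized with 20 uM heparin in 100 mM sodium acetate pH 7 for 6 hr at 37 C; 30 uM ThT fluorescence read after 1 hr.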
The depositor's hits bear a star; ? = inconclusive; . = no result given; [ ] = remark or other dose. This is a sample that favours compounds with a hit; in the whole collection about 5.2% have one here. Unless noted, calls follow the shape of the dose curve; as a rule, active = well fitted curve in the direction sought with a large enough effect; inconclusive = small, poorly fitted or top-dose-only effect, or another doubt; inactive = no such curve, though single readings can be large; an effect the other way counts as inactive or inconclusive. Unless noted, % is scaled to controls: 0 for no effect and ±100 for the full control effect.

SMILES | FBPA coupling cs | Tau fibril FP | Tau fluor cs | Sfp PPTase inh | Tau ThT inhib
O=C(CSc1nnc2c(n1)[nH]c1ccccc12)Nc1ccc(S(=O)(=O)Nc2ncccn2)cc1 | 4.1 | -2.9% | -4.7% | -23.3% | -7.8%
CCc1ccc(-c2cc(C(=O)N/N=C/c3c[nH]c4ccccc34)[nH]n2)cc1 | -1.8 | -6.5% | 10µM*[quencher] | -0.1% | ?
Cc1nnc(Sc2cc(NCCO)c([N+](=O)[O-])c3nonc23)s1 | -22.2 | ? | ? | 6.31µM* | 7.94µM*
CCN(CC(=O)Nc1ccc(NC(C)=O)cc1)CC(=O)Nc1ccc(Cl)c(Cl)c1 | 0.8 | . | . | 56.2µM* | .
CC(C)NC(=O)COC(=O)/C=C/c1ccco1 | -0.7 | -0.1% | -5.2% | 50.1µM* | -8.2%
CCN(CC)c1ccc(/C=N/NC(=O)Nc2ccccc2)cc1 | -3.0 | 2.0% | 14.1µM*[quencher] | -8.1% | 14.1µM*
COc1cc(C2CC(=O)N(Cc3ccc(F)cc3)c3ccccc3S2)cc(OC)c1OC (stereo unspecified) | . | 3.7% | -25.8% | . | ?
CCOc1cc(CNc2ccc3[nH]c(=O)[nH]c3c2)ccc1OCC(=O)NC(C)(C)C | -33.2* | ? | ? | ? | 12.6µM*
NC(=S)c1ccc[n+]([C@@H]2O[C@@H](COP(=O)([O-])OP(=O)(O)OC[C@H]3O[C@@H](n4cnc5c(N)ncnc54)[C@H](OP(=O)(O)O)[C@H]3O)C(O)C2O)c1 (stereo partly specified) | . | 1.4% | 1.0% | . | 8.4%
CCN1CCN(c2c(/C=C3\SC(=S)N(Cc4ccco4)C3=O)c(C)c(C#N)c(=O)n2C)CC1 | -11.7 | -17.1% | ? | 25.1µM* | .
CC(C)N1CCc2c(sc(NC(=O)c3ccc4ccccc4c3)c2C(N)=O)C1 | . | . | . | -12.5% | .
O=S(=O)(Nc1cc2nc3ccccc3nc2n1Cc1ccccc1)c1ccc(Cl)cc1 | -55.1* | ? | 14.1µM*[quencher] | 56.2µM* | ?
O=C(O)Cn1cc(C(=O)c2ccco2)c2ccccc21 | -0.6 | -3.0% | -1.0% | -21.6% | -6.9%
COc1c(C)cc(S(=O)(=O)NCCc2c(C)[nH]c3ccccc23)c(C)c1C | . | ? | 15.8µM*[quencher] | . | ?
O=C(Nc1sc2c(c1C(=O)NC1CC1)CCCCCC2)c1ccco1 | 4.4 | -7.8% | -15.4% | 39.8µM* | ?
O=C(c1ccco1)N1CCC2(CC1)CN(c1ccccc1)C2 | -1.6 | . | . | -24.9% | .
CCCCN1C(=O)/C(=C2\SC(N3CCCCC3)=NC2=O)c2ccccc21 | -0.4 | 5.6% | -23.3% | 44.7µM* | ?
c1cncc(Nc2nc(-c3cccnc3)cs2)c1 | -1.7 | 12.0% | -7.3% | -6.5% | -17.8%
O=C(Nc1cccc(C(F)(F)F)c1)c1cccc(C(=O)Nc2cccc(C(F)(F)F)c2)c1 | . | ? | -13.2% | . | 12.0%
CC(=O)n1cc(N(C(=O)CCl)c2ccc([N+](=O)[O-])cc2)c2ccccc21 | -0.7 | -7.1% | ? | 10.7% | 28.2µM*
C[C@H]1C(c2cccc(Cl)c2)=NN(c2ccccc2)[C@@H]1CO | 2.0 | 9.8%[81.3 µM] | 15.8µM*[quencher] | -11.6% | ?
Oc1ccccc1OCc1nc2ccccc2s1 | -5.8 | -1.4% | -16.8% | ? | ?
Cc1ccc(CNC(=O)CNC(=S)N(Cc2ccccc2)Cc2cccnc2)cc1 | 5.7 | -9.7% | -16.1% | 12.4% | -18.9%
Cc1ccc(-c2nnn3c2nc(NCC(C)c2ccccc2)c2ccccc23)cc1 (stereo unspecified) | . | -16.4% | ? | . | -1.3%
COc1cc(NC(=O)c2nc(-c3ccncc3)no2)cc(OC)c1OC | . | -5.7% | -4.8% | . | -0.1%
SMILES | FBPA coupling cs | Tau fibril FP | Tau fluor cs | Sfp PPTase inh | Tau ThT inhib
Cc1cc(C(=O)N/N=C/c2c(C)[nH]c3ccccc23)n[nH]1 | -0.5 | ? | ? | 11.2% | .
COc1cc2c(cc1OC)-c1c(oc3cc(O)cc(O)c3c1=O)CO2 | -7.7 | -16.2% | ? | -26.8% | ?
CCCCCCCCCCCCCCCC(=O)N[C@H](CN1CCOCC1)[C@H](O)c1ccccc1 | -0.6 | 3.5% | 3.0% | 11.7% | -1.2%
C(=C\c1nc2ccccc2[nH]1)/c1ccccc1 | -10.2 | -5.4% | -11.7% | -20.5% | 7.0%
COc1ccc(CCNC(=O)/C=C/c2ccco2)cc1 | 1.3 | . | . | -61.5% | .
Cc1ccc(NC(=O)CCC(=O)N2Cc3ccccc3Oc3ncccc32)cc1F | . | -4.1% | -14.3% | . | 1.6%
O=C(C[n+]1ccc(C(=O)N/N=C/c2ccc(O)cc2)cc1)c1ccccc1 | -10.7 | -15.9% | ? | ? | 8.91µM*
Cc1nc2ccccc2c2oc(C(=O)N3CCC(C)CC3)cc12 | 0.0 | . | . | 9.1% | .
CC(=O)c1coc2c1cc(O)c1ccccc12 | -33.4* | 7.2% | -18.8% | 5.3% | ?
COc1ccc(-n2c(CN3CCOCC3)nc3ccc([N+](=O)[O-])cc3c2=O)c(OC)c1 | -1.7 | . | . | ? | .
NC(N)=NCCC[C@H](N)C(=O)NCC(=O)N[C@@H](CC(=O)O)C(=O)O | 1.2 | . | . | -5.1% | .
COc1cc(C(=O)Nc2ccc(-c3nc4ccccc4o3)c(O)c2)cc(OC)c1OC | . | ? | -26.3% | . | 1.5%
COCCNC(=S)Nc1ccc2nc(N3CCN(C)CC3)cc(C)c2c1 | 1.1 | . | . | 0.4% | .
CC(NC(=O)c1ccc2c(c1)sc1nc(-c3ccccc3)cn12)C12CC3CC(CC(C3)C1)C2 (stereo unspecified) | . | 2.4% | 7.9% | . | 1.5%
COc1ccc2[nH]cc(CCN=C(NC(=O)c3ccccc3F)Nc3nc(C)cc(C)n3)c2c1 | . | 6.8% | ? | . | -15.3%
Cc1cc(-c2ccccc2)nc2c(Br)c(=O)[nH]n12 | 6.2 | ? | -17.1% | 4.9% | 10µM*
c1ccc2c(Nc3nc4c(s3)CCCC4)cccc2c1 | . | 3.7% | ? | 50.1µM* | ?
CCOC(=O)CCCc1ccc(/C(C)=N/NC(N)=S)cc1 | -3.6 | 3.0% | -26.2% | 56.2µM* | .
COc1cc2c(=O)c(C(=O)c3ccc(C)c(C)c3)cn(Cc3ccccc3F)c2cc1OC | . | 2.1% | -10.6% | . | -12.6%
C=CCOC(=O)c1[nH]c2c(c1C)C(=O)CC(c1ccco1)C2 (stereo unspecified) | -0.6 | -3.9% | -4.7% | ? | ?
O=C(CSc1ccccn1)N1CCN(c2cccc(Cl)c2)CC1 | -0.1 | -0.2% | -15.9% | 50.1µM* | ?
CN(C)c1ccc(C(=C2C=CC(=[N+](C)C)C=C2)c2ccccc2)cc1 | -19.4 | . | . | 50.1µM* | .
